# Screening results as filed in PubChem.
# Mcl1 Bid PPI: Mcl-1/Bid binding inhibitors, primary screen, biochemical, TR-FRET, 1536-well; Induced myeloid leukemia cell differentiation protein Mcl-1 (Homo sapiens), Q07820; TR-FRET Mcl-1/Bid-Dy647 peptide binding; inhibition, % at 21.7 µM; 220,000 compounds, 0.97% hits; AID 1021, 2008;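 active = compounds that cut the binding signal by more than half at the single screening dose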;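 note: His-tagged Mcl-1 with europium anti-His antibody binding Bid BH3 peptide; 0% = Mcl-1 plus peptide wells and 100% = peptide-only wells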
# Target sequence (Q07820 whole entry, looked up): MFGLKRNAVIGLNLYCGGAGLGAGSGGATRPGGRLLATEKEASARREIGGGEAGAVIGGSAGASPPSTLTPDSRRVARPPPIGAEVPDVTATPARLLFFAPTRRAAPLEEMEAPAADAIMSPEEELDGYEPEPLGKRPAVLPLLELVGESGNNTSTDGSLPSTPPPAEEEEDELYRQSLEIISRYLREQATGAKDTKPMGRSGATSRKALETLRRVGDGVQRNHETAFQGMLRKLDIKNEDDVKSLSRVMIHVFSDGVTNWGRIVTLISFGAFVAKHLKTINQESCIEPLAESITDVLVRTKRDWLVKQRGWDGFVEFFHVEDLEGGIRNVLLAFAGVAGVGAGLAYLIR
# Hck-Nef inh: inhibitors of Nef-activated human Hck kinase, primary screen, biochemical, Z-Lyte FRET, 384-well, Hck-YEEI | Recombinant Hck-YEEI plus Nef, Z-Lyte FRET kinase assay | inhibition, % at 20 µM | 220,000 compounds, 0.68% hits | AID 463187, 2010;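 active = Hck-Nef kinase inhibition above about 50%, limit read from the data; inactive = inhibition below that limit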;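 note: 0% = DMSO with Hck plus Nef and 100% = Hck alone without Nef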
# eIF4E-4G inh: eIF4E–eIF4G protein interaction inhibitors, primary screen, biochemical, uHTS, TR-FRET, eIF4GI fragment | TR-FRET eIF4E-eIF4GI(517-606) binding, 2 h | inhibition, % at 21.7 µM | Eukaryotic translation initiation factor 4E (Mus musculus) + Eukaryotic translation … | AID 782, 2007 | 220,000 compounds, 0.37% hits;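 active = inhibition above about 30%, limit read from the data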;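 note: 0% = full FRET control wells and 100% = background wells lacking eIF4GI fragment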
# Mcl1-Noxa inh: Mcl-1/Noxa binding inhibitors, primary screen, biochemical, TR-FRET, 1536-well; Induced myeloid leukemia cell differentiation protein Mcl-1 (Homo sapiens), Q07820; TR-FRET Mcl-1/Noxa peptide binding, 2 h; AID 1022, 2008; 220,000 compounds, 1.5% hits; inhibition, % at 21.7 µM;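 active = compounds that cut the protein-peptide binding signal by more than 50% relative to plate controls in a single-dose test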;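 note: His-tagged Mcl-1 with rhodamine Noxa BH3 peptide and terbium anti-His antibody; 0% = Mcl-1 plus Noxa peptide wells and 100% = peptide-only wells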
# Mcl-1 Bim block: inhibitors of Bim peptide binding to Mcl-1, primary screen, biochemical, bead-based flow cytometry, multiplex; AID 1009, 2008; 190,000 compounds, 0.1% hits; inhibition, % at 10 µM; Bim peptide-Mcl-1 binding; in the data active = inhibition above about 40%;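 note: 0% = no compound tracer wells and 100% = peptide blocker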
# 14-3-3 Bad inh: inhibitors of 14-3-3 zeta/Bad binding, primary screen, biochemical, TR-FRET, bovine 14-3-3 zeta; 14-3-3 protein zeta/delta (Bos taurus), P63103; TR-FRET 14-3-3zeta/Dy647-pBad peptide displacement, 1 h; inhibition, % at 21.7 µM; 220,000 compounds, 0.71% hits; AID 781, 2007;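 active = inhibition above about 70%, limit read from the data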;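 note: 0% = full 14-3-3 plus peptide FRET controls and 100% = background without 14-3-3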
# Numbers without * were called inactive; / = no result shown; [ ] = dose if it differs, or a comment. Hits are enriched below; roughly 3.5% of the tested compounds scored in any of these assays.
SMILES,Mcl1 Bid PPI,Hck-Nef inh,eIF4E-4G inh,Mcl1-Noxa inh,Mcl-1 Bim block,14-3-3 Bad inh
CSc1ccccc1C(=O)N1CCc2ccccc2C1,-17,16,2,9,8,-7
O=C(CN1CCOCC1)Nc1ccccc1Sc1ccc(Cl)cc1,-2,1,8,4,-3,-3
CNc1sc(C(=O)c2cccs2)c(N)c1-c1nc2ccccc2s1,-26,-1,1,56*,3,11
COC(=O)N/N=C/c1cn(Cc2ccccc2F)c2ccccc12,-12,25,0,2,/,-3
Cc1ccccc1NC(=O)CSc1nnc(-c2ccco2)c(-c2ccco2)n1,47,0,14,87*,0,17
O=[N+]([O-])c1cccc(N/N=C/c2cccc(O)c2O)c1,-35,28,-1,67*,4,-22
Cc1ccc(S(=O)(=O)C(C#N)c2nc3ccccc3nc2OCCO)cc1 (stereo not drawn),-15,5,2,35,-1,0
CCOC1=C/C(=C/c2c(N)n3nc(-c4ccccc4)sc3nc2=O)C=CC1=O,-33,9,12,89*,-1,11
COc1ccccc1/C=C/C(=O)c1ccccc1,1,-7,0,7,/,2
Cc1onc(C(=O)NN)c1C(=O)Nc1ncc(C(F)(F)F)cc1Cl,-54,21,-1,2,0,8
CCN(Cc1ccccc1)c1ccc(/C=N/N2CCOCC2)cc1,-46,8,4,64*,-1,-22
O=C(NCCN1CCOCC1)C1CCN(S(=O)(=O)N2CCCC2)CC1,7,23,-3,10,-1,-9
O=C(Nc1ccc(Cl)c(S(=O)(=O)N2CCOCC2)c1)c1cc(-c2ccccn2)nc2ccccc12,-14,20,3,9,-1,-17
Cc1sc2nc(C)n(/N=C/c3ccc(O)cc3O)c(=O)c2c1C,-20,7,0,22,0,-4
CC(C)NC(=O)CSc1nc(N)c(-c2ccccc2)c(=O)[nH]1,-32,24,3,-5,0,-17
Cc1cc2oc(=O)cc(CN3CCN(S(=O)(=O)c4cccs4)CC3)c2cc1C,-35,3,-4,-6,-5,-15
O=C1/C(=C/c2ccco2)Oc2c1ccc(O)c2CN1CCCCC1,-13,1,7,54*,1,-9
CCOC(=O)C(C)Sc1ccc2nnc(-c3ccc(F)cc3)n2n1 (stereo not drawn),-3,-2,51*,4,-6,-4
Cc1cc(NS(=O)(=O)c2ccc(NC(=O)c3cc4cc(Br)ccc4oc3=O)cc2)no1,57*,26,12,-11,-4,53
COc1ccccc1/C=c1\sc2nc(-c3ccco3)nn2c1=O,-27,5,9,74*,-2,-3
COc1ccc(NC(=O)c2cncc(Br)c2)cc1S(=O)(=O)N1CCCCC1,-11,0,-4,17,-5,-25
CCS(=O)(=O)NCc1ccc2c(c1)cc(C)n2C,70*,0,2,32,0,6
CCc1cc(=O)oc2c(CN3CCN(C)CC3)c(O)c(Cl)cc12,-9,163*,3,1,-3,5
O=c1oc2c(CN3CCCCC3)c(O)ccc2c2c1CCCC2,11,37,5,5,-3,-2
COc1cc(N2C(=O)c3ccccc3C2=O)c(Cl)cc1C(=O)OCC(=O)N(C)C,-24,2,-1,0,-3,-7
